# Data reported in PubChem BioAssay.
# Values joined by “and” are separate entries in the source; they are usually repeats but may differ in a detail not shown here. Equal entries are not always repeated. Active and inactive are the calls of the source.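 Rule for the calls, unless noted: active = compounds whose cell count with miR-34 switched on is under 0.7 times the count with it off; inactive = the rest.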
# How the values were obtained:
# [1] = yeast 75Q aggregation reduction – 75Q-TubU reporter (AID 1593); details: Yeast 75Q polyglutamine aggregation reporter
# [2] = blockers of cytochrome c efflux from mitochondria – biochemical, purified mitochondria (AID 1603); details: stronger effect = lower value;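 note: mouse liver mitochondria challenged with calcium chloride; signal normalized to the plate average as 100%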
# [3] = polyglutamine aggregate formation blockers (AID 1604); details: polyglutamine-induced protein aggregation inhibition assay; stronger effect = higher value; tested at 2.5 µM
# [4] = P. berghei load reduction in hepatocytes – cell-based, HepG2, luciferase luminescence, HepG2 viability, primary screen (AID 624349; in the data active = parasite load remaining mostly below about 12%, no sharp cut-off; inactive = mostly above about 10%;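 note: 100% = mean of DMSO negative control wells on the same plate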); details: P. berghei liver stage in HepG2, luciferase luminescence, concentration not given here; parasite load remaining: stronger effect = lower value; viability: measured here: HepG2 viability without parasites
# [5] = Wnt pathway potentiators raising nuclear beta-catenin – imaging, WNT3A-conditioned medium, mouse C2C12, NPC library, primary screen (AID 1117326; in the data active = nuclear beta-catenin stimulation mostly above about 4.2%, no sharp cut-off; inactive = mostly below about 10%); details: stronger effect = higher value
# [6] = stimulators of insulin release from INS-1E, primary screen, cell-based, 5 mM glucose, NPC library (AID 1117329;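 active = compound raises insulin release from rat beta cells at 5 mM glucose, no numeric limit stated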); details: rat INS-1E insulin secretion, at 10 µM, stronger effect = higher value
# [7] = growth inhibition of GSK3B-pretreated HCT116 cells – cell-based, CellTiter-Glo, 0.2 to 20 µM (AID 1117336;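 active = compounds lowering colon cancer cell viability after pretreatment blocking the GSK3B kinase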); details: HCT116 viability after GSK3B inhibitor, at 20 µM, stronger effect = higher value
# [8] = inhibition of endothelial tube formation, primary screen, imaging, VEGF stimulated, CD31 staining, tube area, NPC library (AID 1117340;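 active = compound that reduces growth-factor-driven endothelial tube area in a mixed cell culture, no cutoff stated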); details: VEGF-stimulated ADSC/ECFC co-culture, at 10 µM, stronger effect = higher value
# [9] = GLP1 release stimulators, primary, NCI-H716, NPC library (AID 1117341;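 active = compound raises GLP1 secretion from the human gut endocrine cells, with no numeric limit stated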); details: NCI-H716 cells, at 10 µM, stronger effect = higher value
# [10] = HCT116 colon cancer cell growth inhibition, primary screen, CellTiter-Glo luminescence, NPC library (AID 1117342;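 active = compounds that lower survival of HCT116 colon cancer cells in the luminescence readout, no numeric limit stated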); details: at 20 µM (top of the series)
# [11] = reduced SW480 viability measured with CellTiter-Glo, NPC library, primary (AID 1117343;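 active = compounds that lower viability of the colon cancer cells in the luminescence readout, with no numeric limit stated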); details: CellTiter-Glo luminescence; at 20 µM (top of the series)
# [12] = NPC library primary testing for decreased DLD-1 cell viability via CellTiter-Glo (AID 1117346;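 active = compounds that lower survival of DLD-1 colon cancer cells in the luminescence readout, no cutoff given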); details: DLD-1 viability, CellTiter-Glo luminescence; at 20 µM (top of the series)
# [13] = EMT-state selective cytotoxicity in co-culture – imaging, PC-3E GFP, TEM4-18 mCherry, primary screen (AID 1345086;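 active = compounds killing one labelled cell type while sparing the other, by normalised counts and ratio limits, not self-fluorescent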;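 for all read-outs here: cells exposed to compound for 72 h before imaging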;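 for red/green cell ratio (normalised): normalised mesenchymal count divided by normalised epithelial count so high means epithelial killing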); details: PC-3E GFP / TEM4-18 mCherry co-culture, imaging cell counts, at 1 µM; for red/green cell ratio (normalised): actives lie on both sides
# [14] = test system: Aerobactin synthetase IucA (Klebsiella pneumoniae hvKP1); test: IucA enzyme inhibition, primary screen, biochemical, Spectrum library (AID 1346200; call rule not given here;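 note: 100% = wells without compound and 0% = wells lacking enzyme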); details: malachite green pyrophosphate, A620, at 8 µM, stronger effect = lower value
# [15] = viability loss with induced miR-34 in A549 – imaging, A549 dox-inducible miR-34, nuclei and caspase counts, primary screen (AID 1347080); details: A549 miR-34 inducible, Hoechst nuclei count, 48 h
# [16] = target: NAD(+) hydrolase SARM1 (Homo sapiens) (UniProt Q6SZW1); test: blocking NAD cleavage by SARM1 SAM-TIR – cell lysate, NAD-Glo luminescence (AID 1508614;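 active = compound whose remaining NAD level is above about 45 nM, limit read from the data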;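 note: higher remaining NAD means stronger inhibition of SARM1 NADase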); details: SAM-TIR HEK293T lysate NADase, at 1 µM, stronger effect = higher value
# Sequence of NAD(+) hydrolase SARM1 (Homo sapiens) (Q6SZW1 whole entry, looked up): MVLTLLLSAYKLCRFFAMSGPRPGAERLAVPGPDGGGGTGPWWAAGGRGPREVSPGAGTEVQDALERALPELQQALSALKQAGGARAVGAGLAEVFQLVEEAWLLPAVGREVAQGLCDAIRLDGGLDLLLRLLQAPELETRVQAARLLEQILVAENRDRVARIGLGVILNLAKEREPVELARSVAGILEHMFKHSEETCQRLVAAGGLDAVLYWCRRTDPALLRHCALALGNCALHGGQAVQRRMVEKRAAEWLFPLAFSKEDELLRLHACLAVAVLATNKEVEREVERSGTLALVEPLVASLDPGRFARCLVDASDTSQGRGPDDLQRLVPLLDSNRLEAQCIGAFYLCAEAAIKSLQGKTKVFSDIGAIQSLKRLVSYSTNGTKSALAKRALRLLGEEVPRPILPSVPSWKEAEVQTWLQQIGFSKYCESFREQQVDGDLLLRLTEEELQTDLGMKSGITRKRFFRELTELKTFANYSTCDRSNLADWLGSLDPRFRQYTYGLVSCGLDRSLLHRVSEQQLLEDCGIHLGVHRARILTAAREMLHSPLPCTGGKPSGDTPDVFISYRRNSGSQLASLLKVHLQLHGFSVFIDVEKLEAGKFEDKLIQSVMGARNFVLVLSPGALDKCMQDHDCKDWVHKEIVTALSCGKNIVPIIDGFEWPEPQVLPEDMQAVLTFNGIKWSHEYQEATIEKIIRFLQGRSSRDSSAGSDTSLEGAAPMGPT
# [17] = target: 6-phosphogluconate dehydrogenase, decarboxylating (Homo sapiens) (UniProt P52209); test: inhibition of human phosphogluconate dehydrogenase – biochemical, recombinant enzyme, NADPH absorbance, primary screen (AID 1159550;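 active = at least 20% inhibition of 6-phosphogluconate dehydrogenase activity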); details: recombinant 6PGD, NADPH absorbance 341 nm; at 10 µM; stronger effect = higher value
# Sequence of 6-phosphogluconate dehydrogenase, decarboxylating (Homo sapiens) (P52209 whole entry, looked up, the tested form may be a part): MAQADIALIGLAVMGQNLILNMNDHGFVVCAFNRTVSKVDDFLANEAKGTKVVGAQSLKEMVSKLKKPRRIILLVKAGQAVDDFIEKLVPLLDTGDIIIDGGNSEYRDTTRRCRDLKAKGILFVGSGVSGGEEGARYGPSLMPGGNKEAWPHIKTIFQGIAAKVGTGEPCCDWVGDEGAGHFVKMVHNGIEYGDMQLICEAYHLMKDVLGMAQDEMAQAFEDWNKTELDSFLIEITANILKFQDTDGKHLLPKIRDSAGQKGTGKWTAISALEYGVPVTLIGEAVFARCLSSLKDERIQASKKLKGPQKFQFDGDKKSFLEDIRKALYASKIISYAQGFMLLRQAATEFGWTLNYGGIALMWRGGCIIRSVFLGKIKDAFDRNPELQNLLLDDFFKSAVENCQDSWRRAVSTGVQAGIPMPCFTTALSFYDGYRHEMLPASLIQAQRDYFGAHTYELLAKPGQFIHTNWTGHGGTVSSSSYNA
# [18] = target: Mitogen-activated protein kinase 7 (Homo sapiens) (UniProt Q13164); test: Gal4-ERK5 driven luciferase induction – cell-based, HTS, primary screen (AID 1508626;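 active = luciferase signal above three times the same-plate solvent-only control wells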;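 note: luciferase driven by Gal4-ERK5 fusion binding five Gal4 sites before minimal TATA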); details: HeLa Gal4-ERK5 transactivation, 18 h, at 5 µM, stronger effect = higher value
# Sequence of Mitogen-activated protein kinase 7 (Homo sapiens) (Q13164 whole entry, looked up, the tested form may be a part): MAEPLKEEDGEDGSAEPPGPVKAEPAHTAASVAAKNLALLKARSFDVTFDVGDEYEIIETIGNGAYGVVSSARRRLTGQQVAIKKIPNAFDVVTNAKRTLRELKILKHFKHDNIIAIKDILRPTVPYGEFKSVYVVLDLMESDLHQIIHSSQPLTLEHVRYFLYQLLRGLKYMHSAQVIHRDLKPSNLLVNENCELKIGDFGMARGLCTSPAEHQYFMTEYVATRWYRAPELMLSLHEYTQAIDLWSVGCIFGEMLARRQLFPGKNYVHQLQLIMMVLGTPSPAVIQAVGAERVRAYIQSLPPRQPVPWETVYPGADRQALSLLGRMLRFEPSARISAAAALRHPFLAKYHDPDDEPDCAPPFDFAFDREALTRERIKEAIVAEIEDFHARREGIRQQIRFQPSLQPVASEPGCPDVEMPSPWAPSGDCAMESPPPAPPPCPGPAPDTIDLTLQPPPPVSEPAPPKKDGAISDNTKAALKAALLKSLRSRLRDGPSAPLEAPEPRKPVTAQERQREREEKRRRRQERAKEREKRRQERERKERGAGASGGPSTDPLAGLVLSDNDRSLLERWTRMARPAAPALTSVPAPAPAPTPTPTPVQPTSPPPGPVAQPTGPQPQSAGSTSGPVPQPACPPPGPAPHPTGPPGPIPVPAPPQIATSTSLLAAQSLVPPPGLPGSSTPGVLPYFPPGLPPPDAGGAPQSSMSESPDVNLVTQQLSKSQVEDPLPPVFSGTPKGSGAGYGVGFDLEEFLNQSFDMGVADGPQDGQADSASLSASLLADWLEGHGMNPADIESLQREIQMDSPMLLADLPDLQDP
# [19] = galactose survival enhancers in mitochondrial complex I cybrids – cell-based, galactose medium, ATP luminescence, primary screen (AID 1645843;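 active = z-score of at least 1.8 in each of two replicates, scored against plate mean and spread of sample wells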;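 note: positive z means more ATP and so rescue of galactose-driven cybrid death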); details: complex I mutant cybrid cells, 72 h, stronger effect = higher value
# [20] = measured here: epithelial PC-3E GFP cell survival
# [21] = measured here: mesenchymal TEM4-18 mCherry cell survival
# [22] = measured here: relative caspase fold change +Dox/-Dox
# [23] = measured here: total cells with miR-34 induction, stronger effect = lower value
# [24] = measured here: total cells without miR-34 induction
smiles,measurement,setting,value
Oc1cccc2cccnc12,score,[1],0.03
same,cytochrome c release ratio,[2],0.94
same,inhibition of aggregation,[3],83.3%
same,parasite load remaining,[4],64.5% (inactive) and 25.4% (inactive)
same,viability,[4],53.5% and 57.1%
same,nuclear beta-catenin stimulation,[5]; at 10 µM,6.4% (inactive)
same,nuclear beta-catenin stimulation,"[5]; stimulation, at 2 µM",0.8%
same,insulin secretion stimulation,[6],-1% (inactive)
same,viability decrease,[7],-3.1% (inactive)
same,tube area decrease,[8],-4.7% (inactive)
same,GLP1 secretion stimulation,[9],81.5% (active)
same,inhibition of viability,[10],8.1% (inactive)
same,viability decrease (inhibition),[11],68.4% (active)
same,viability decrease (inhibition),[12],53.9% (active)
same,red/green cell ratio (normalised),[13],1.03 (inactive)
same,normalised cell number,[13]; [20],0.9
same,normalised cell number,[13]; [21],0.93
same,activity remaining,[14],111% (inactive)
same,fold change,[15]; stronger effect = lower value,0.857 (inactive)
same,fold change,[15]; [22],0.864
same,cell count,[15]; [23],8140
same,cell count,[15]; [24],9500
same,remaining NAD,[16],10 nM (inactive)
CN[C@@H](C)[C@H](O)c1ccccc1,nuclear beta-catenin stimulation,[5]; at 10 µM,1.4% (inactive)
same,nuclear beta-catenin stimulation,"[5]; stimulation, at 2 µM",0.6%
same,insulin secretion stimulation,[6],0% (inactive)
same,viability decrease,[7],-2.5% (inactive)
same,tube area decrease,[8],-1.6% (inactive)
same,GLP1 secretion stimulation,[9],0.8% (inactive)
same,inhibition of viability,[10],-12.5% (inactive)
same,viability decrease (inhibition),[11],5.5% (inactive)
same,viability decrease (inhibition),[12],-4.6% (inactive)
same,inhibition,[17],16.5% (inactive)
N#Cc1nn(-c2c(Cl)cc(C(F)(F)F)cc2Cl)c(N)c1S(=O)C(F)(F)F (configuration not stated),parasite load remaining,[4],148% (inactive) and 35.4% (inactive)
same,viability,[4],82.8% and 121%
same,nuclear beta-catenin stimulation,[5]; at 10 µM,6.4% (inactive)
same,nuclear beta-catenin stimulation,"[5]; stimulation, at 2 µM",2.1%
same,insulin secretion stimulation,[6],0.5% (inactive)
same,viability decrease,[7],-53.1% (inactive)
same,tube area decrease,[8],9.4% (inactive)
same,GLP1 secretion stimulation,[9],-1.4% (inactive)
same,inhibition of viability,[10],17.3% (inactive)
same,viability decrease (inhibition),[11],42.7% (inactive)
same,viability decrease (inhibition),[12],6.4% (inactive)
same,red/green cell ratio (normalised),[13],0.9 (inactive)
same,normalised cell number,[13]; [20],1
same,normalised cell number,[13]; [21],0.9
same,activity remaining,[14],115% (inactive)
same,fold change,[15]; stronger effect = lower value,0.962 (inactive) and 0.928 (inactive)
same,fold change,[15]; [22],1.07 and 3.63
same,cell count,[15]; [23],4080 and 11800
same,cell count,[15]; [24],4240 and 12700
same,remaining NAD,[16],10 nM (inactive)
same,luciferase signal,[18],40 AU (inactive)
O=C(O)C(Cl)Cl,parasite load remaining,[4],106% (inactive)
same,viability,[4],113%
same,nuclear beta-catenin stimulation,[5]; at 10 µM,1.9% (inactive)
same,nuclear beta-catenin stimulation,"[5]; stimulation, at 2 µM",0%
same,insulin secretion stimulation,[6],-1.6% (inactive)
same,viability decrease,[7],-4.8% (inactive)
same,tube area decrease,[8],-7.2% (inactive)
same,GLP1 secretion stimulation,[9],-2% (inactive)
same,inhibition of viability,[10],-9.3% (inactive)
same,viability decrease (inhibition),[11],38.4% (inactive)
same,viability decrease (inhibition),[12],8.5% (inactive)
same,fold change,[15]; stronger effect = lower value,1.04 (inactive)
same,fold change,"[15]; stronger effect = lower value, cell number ratio, induced over uninduced",0.958 (inactive)
same,fold change,[15]; [22],1.82 and 1.65
same,cell count,[15]; [23],10400 and 8960
same,cell count,[15]; [24],10100 and 9360
same,z-score,[19],0.605 (inactive) and 0.045 (inactive)
O=C(N/N=C/c1ccc([N+](=O)[O-])o1)c1cc([N+](=O)[O-])cc([N+](=O)[O-])c1O,nuclear beta-catenin stimulation,[5]; at 10 µM,0.7% (inactive)
same,nuclear beta-catenin stimulation,"[5]; stimulation, at 2 µM",1.8%
same,insulin secretion stimulation,[6],1.3% (inactive)
same,viability decrease,[7],79.6% (active)
same,tube area decrease,[8],-13.6% (inactive)
same,GLP1 secretion stimulation,[9],1% (inactive)
same,inhibition of viability,[10],29.8% (inactive)
same,viability decrease (inhibition),[11],25.2% (inactive)
same,viability decrease (inhibition),[12],4.8% (inactive)
same,red/green cell ratio (normalised),[13],1.05 (inactive)
same,normalised cell number,[13]; [20],1.03
same,normalised cell number,[13]; [21],1.08
same,fold change,[15]; stronger effect = lower value,0.946 (inactive)
same,fold change,[15]; [22],1.02
same,cell count,[15]; [23],8410
same,cell count,[15]; [24],8890
